This note sets out measurements from PubChem BioAssay (NCATS).

The structures appear in SMILES notation. Results filed as inconclusive are left out. Calls of active or inactive are those of the source. Calls come from the whole dose curve; as a rule, active = well fitted curve in the direction sought with a large enough effect; inconclusive = small, poorly fitted or top-dose-only effect, or another doubt; inactive = no such curve, though single readings can be large; an effect the other way counts as inactive or inconclusive.
% is set by controls: 0 for no effect and ±100 for the full control effect; potency is the fitted concentration of half-maximal effect.

Glutathione peroxidase 1 (Homo sapiens), sequence (P07203 whole entry, looked up): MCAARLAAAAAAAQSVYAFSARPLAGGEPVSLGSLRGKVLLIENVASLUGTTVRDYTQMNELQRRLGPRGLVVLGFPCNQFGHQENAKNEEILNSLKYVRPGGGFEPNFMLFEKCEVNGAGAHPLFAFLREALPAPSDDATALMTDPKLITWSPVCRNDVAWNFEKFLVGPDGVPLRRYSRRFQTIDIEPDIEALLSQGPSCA
Metallo-beta-lactamase type 2 (Klebsiella pneumoniae), sequence (C7C422 whole entry, looked up): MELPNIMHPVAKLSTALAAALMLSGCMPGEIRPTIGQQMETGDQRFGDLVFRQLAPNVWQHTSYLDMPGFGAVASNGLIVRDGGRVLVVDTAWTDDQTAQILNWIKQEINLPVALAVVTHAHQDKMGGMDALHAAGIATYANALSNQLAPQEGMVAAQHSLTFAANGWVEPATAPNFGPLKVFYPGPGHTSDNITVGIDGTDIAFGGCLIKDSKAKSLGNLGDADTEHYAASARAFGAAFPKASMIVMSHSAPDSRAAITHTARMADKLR

In the first assay the target is Metallo-beta-lactamase type 2 (Klebsiella pneumoniae) (UniProt C7C422). The assay can be described thus: qHTS to identify inhibitors of the New Delhi Metallo-beta-lactamase (NDM): assay validation screen against the NCATS LOPAC Collection (AID 1794843). Particulars: NDM-1 enzyme, nitrocefin hydrolysis, absorbance 485 nm; series mostly up to 38.4 µM; activity change, negative = inhibition: at the top concentration. Summed up:
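Absorbance at 485 nm from nitrocefin turnover (50 uM solution added), read at plateau, gives the read-out. Compounds in DMSO were incubated first with 2 nM final NDM-1 in pH 7.0 HEPES buffer containing 1 uM ZnSO4 and 0.01% Tween20.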
`C[N+](C)(C)CCOC(N)=O`: the “activity change, negative = inhibition” value was 1.45% (inactive).

For `CC(C)(C)NCC(O)c1cc(O)cc(O)c1` (stereo unspecified), the “activity change, negative = inhibition” value was -5.15% (inactive).

With `O=C(O)CN(CCN(CC(=O)O)CC(=O)O)CCN(CC(=O)O)CC(=O)O`, the Potency was 2.82 µM (active).

For the molecule `NC(N)=NC(=O)Cc1c(Cl)cccc1Cl`, the “activity change, negative = inhibition” value is 6.76% (inactive).

In the case of `Cc1nnc(SCC2=C(C(=O)O)N3C(=O)[C@@H](NC(=O)Cn4cnnn4)[C@H]3SC2)s1`, the “activity change, negative = inhibition” value is -11.3% (inactive).

`CCC(=O)c1ccc2c(c1)N(CCCN(C)C)c1ccccc1S2`: the “activity change, negative = inhibition” value is 3.81% (inactive).

As to `COC(=O)[C@@H](N)Cc1ccc(O)c(O)c1`, the “activity change, negative = inhibition” value is -9.85% (inactive).

On to `CCCOc1ccccc1-c1nc2n[nH]nc2c(=O)[nH]1`, for which the “activity change, negative = inhibition” value is 6.85% (inactive).

Consider `CNCCCN1c2ccccc2CCc2ccccc21`, for which the “activity change, negative = inhibition” value was 7.5% (inactive).

For the molecule `Cc1ccc(Cl)c(Nc2ccccc2C(=O)O)c1Cl`, the “activity change, negative = inhibition” value was -9.38% (inactive).

For the molecule `O=C(CCCN1CCC(O)(c2cccc(C(F)(F)F)c2)CC1)c1ccc(F)cc1`, the “activity change, negative = inhibition” value is -0.717% (inactive).

As for `Cc1nc2ccccn2c(=O)c1CCN1CCC(C(=O)c2ccc(F)cc2)CC1`, the “activity change, negative = inhibition” value was 6.96% (inactive).

Consider `CN(C)CC/C=C1\c2ccccc2COc2ccccc21`, for which the “activity change, negative = inhibition” value was 2.79% (inactive).

As for `CCCCNc1c(C(=O)OCC)c(C)nc2c1cnn2CC`, the “activity change, negative = inhibition” value is -0.425% (inactive).

Regarding `c1cc(CN2CCCCC2)cc(OCCCNc2nc3ccccc3s2)c1`, the “activity change, negative = inhibition” value was -3.07% (inactive).

`CN1C[C@H](C(=O)N[C@]2(C)O[C@@]3(O)[C@@H]4CCCN4C(=O)[C@H](Cc4ccccc4)N3C2=O)C[C@@H]2c3cccc4[nH]cc(c34)C[C@H]21`: the “activity change, negative = inhibition” value is 11% (inactive).

Consider `CN1CCN(C2=Nc3ccccc3Oc3ccc(Cl)cc32)CC1`, for which the “activity change, negative = inhibition” value was 2.55% (inactive).

For the molecule `NC1=NCC2c3ccccc3Cc3ccccc3N12` (stereo unspecified), the “activity change, negative = inhibition” value was -2.87% (inactive).

Turning to `OCCN1CCN(CCCN2c3ccccc3C=Cc3ccccc32)CC1`, the “activity change, negative = inhibition” value was -16.2% (inactive).

Consider `C[C@]12CCC(=O)C=C1CC[C@@H]1[C@@H]2CC[C@@]2(C)[C@H]1CC[C@]2(O)C(=O)CO`, for which the “activity change, negative = inhibition” value is -0.117% (inactive).

Regarding `COc1ccc2c(c1OC)C(=O)O[C@@H]2[C@H]1c2c(cc3c(c2OC)OCO3)CCN1C`, the “activity change, negative = inhibition” value is -8.43% (inactive).

For `OC(CCN1CCCCC1)(c1ccccc1)C1CCCCC1` (stereo unspecified), the “activity change, negative = inhibition” value was -3.04% (inactive).

On to `Fc1ccc(C(c2ccc(F)cc2)N2CCN(C/C=C/c3ccccc3)CC2)cc1`, for which the “activity change, negative = inhibition” value is -18.8% (inactive).

Turning to `CNCCC(Oc1ccccc1OC)c1ccccc1` (stereo unspecified), the “activity change, negative = inhibition” value was -6.49% (inactive).

In the case of `CCCN1C[C@H](CSC)C[C@@H]2c3cccc4[nH]cc(c34)C[C@H]21`, the “activity change, negative = inhibition” value was -0.99% (inactive).

Regarding `CCN(CC)CCCN(c1ccccc1)C1Cc2ccccc2C1`, the “activity change, negative = inhibition” value was 0.499% (inactive).

For `CN(C)[C@@H]1C(=O)C(C(N)=O)=C(O)[C@@]2(O)C(=O)C3=C(O)c4c(O)ccc(Cl)c4[C@@H](O)[C@H]3C[C@@H]12`, the “activity change, negative = inhibition” value is 2.28% (inactive).

`CCNC(=O)N1CCN(CCCC(c2ccc(F)cc2)c2ccc(F)cc2)CC1`: the “activity change, negative = inhibition” value is 8.16% (inactive).

Take `COC(=O)C1=C(C)NC(C)=C(C(=O)OC(C)(C)CN(C)CCC(c2ccccc2)c2ccccc2)C1c1cccc([N+](=O)[O-])c1` (stereo unspecified): the “activity change, negative = inhibition” value was -0.587% (inactive).

For the molecule `CN(C)CCCN1c2ccccc2Sc2ccccc21`, the “activity change, negative = inhibition” value was -1.45% (inactive).

With `COCCCC/C(=N\OCCN)c1ccc(C(F)(F)F)cc1`, the “activity change, negative = inhibition” value was 11.3% (inactive).

On to `CCc1cccc(N(C)C(N)=Nc2cccc3ccccc23)c1`, for which the “activity change, negative = inhibition” value was -0.622% (inactive).

A further assay deals with Glutathione peroxidase 1 (Homo sapiens) (UniProt P07203). Kind of assay: Primary qHTS Assay for Inhibitors of Recombinant Selenoprotein Glutathione Peroxidase 1 (GPX1) (AID 1845191). Note: nearly all actives have a fitted effect of over 65% in size. Particulars: recombinant GPX1, GR-coupled NADPH fluorescence, 15 min; series mostly up to 48.8 µM; activity, negative = inhibition: at the top concentration. Summed up:
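Recombinant GPX1 (10 nM final) was preincubated with compound for 30 min at room temperature, then reacted with 1 mM GSH, 0.5 mM CHP, 0.5 mM NADPH and 100 nM glutathione reductase; NADPH fluorescence (340/450 nm) was read at 0 and 15 min.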
On the technique in general: In qHTS, concentration-response curves come from the screen itself.
In the case of `CCN(CC)CCOCCOC(=O)C1(c2ccccc2)CCCC1`, the Potency result was “inactive”.

With `CC(C)(C)NCC(O)c1cc(O)cc(O)c1` (stereo unspecified), the Potency entry is “inactive”.

Consider `O=C(O)CN(CCN(CC(=O)O)CC(=O)O)CCN(CC(=O)O)CC(=O)O`, for which the Potency result was “inactive”.

For the molecule `NC(N)=NC(=O)Cc1c(Cl)cccc1Cl`, the Potency entry is “inactive”.

Regarding `Cc1nnc(SCC2=C(C(=O)O)N3C(=O)[C@@H](NC(=O)Cn4cnnn4)[C@H]3SC2)s1`, the Potency was 20.2 µM (active).

With `CCC(=O)c1ccc2c(c1)N(CCCN(C)C)c1ccccc1S2`, the Potency entry was “inactive”.

For `COC(=O)[C@@H](N)Cc1ccc(O)c(O)c1`, the “activity, negative = inhibition” value is -5.4% (inactive).

For the molecule `CCCOc1ccccc1-c1nc2n[nH]nc2c(=O)[nH]1`, the outcome was inactive.

As to `Cc1ccc(Cl)c(Nc2ccccc2C(=O)O)c1Cl`, the Potency result is “inactive”.

For `O=C(CCCN1CCC(O)(c2cccc(C(F)(F)F)c2)CC1)c1ccc(F)cc1`, the “activity, negative = inhibition” value was 3.05% (inactive).

As for `Cc1nc2ccccn2c(=O)c1CCN1CCC(C(=O)c2ccc(F)cc2)CC1`, the “activity, negative = inhibition” value was 2.24% (inactive).

On to `CN(C)CC/C=C1\c2ccccc2COc2ccccc21`, for which the Potency result is “inactive”.

In the case of `CCCCNc1c(C(=O)OCC)c(C)nc2c1cnn2CC`, the “activity, negative = inhibition” value is -18.6% (inactive).

As for `c1cc(CN2CCCCC2)cc(OCCCNc2nc3ccccc3s2)c1`, the result was inactive.

For `CN1CCN(C2=Nc3ccccc3Oc3ccc(Cl)cc32)CC1`, the Potency result was “inactive”.

As for `NC1=NCC2c3ccccc3Cc3ccccc3N12` (stereo unspecified), the Potency result was “inactive”.

Take `OCCN1CCN(CCCN2c3ccccc3C=Cc3ccccc32)CC1`: the Potency entry is “inactive”.

In the case of `C[C@]12CCC(=O)C=C1CC[C@@H]1[C@@H]2CC[C@@]2(C)[C@H]1CC[C@]2(O)C(=O)CO`, the result was inactive.

Take `OC(CCN1CCCCC1)(c1ccccc1)C1CCCCC1` (stereo unspecified): the Potency entry was “inactive”.

On to `Fc1ccc(C(c2ccc(F)cc2)N2CCN(C/C=C/c3ccccc3)CC2)cc1`, for which the Potency result was “inactive”.

With `CNCCC(Oc1ccccc1OC)c1ccccc1` (stereo unspecified), the “activity, negative = inhibition” value was -14.2% (inactive).

As for `CCCN1C[C@H](CSC)C[C@@H]2c3cccc4[nH]cc(c34)C[C@H]21`, the Potency entry was “inactive”.

As for `CN(C)CC[C@@H](c1ccc(Br)cc1)c1ccccn1`, the outcome was inactive.

In the case of `COCCCC/C(=N\OCCN)c1ccc(C(F)(F)F)cc1`, the Potency result is “inactive”.
